Experiment [1] in a line: NCI Yeast Anticancer Drug Screen. Data for the rad50 strain (AID 155).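 Note: 0% = growth of vehicle-only cultures of the same strain.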 The note with it: S. cerevisiae rad50 strain growth inhibition, stronger effect = higher value. The essentials: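 Cells are treated with compound, grown, and their growth is then scored against vehicle-only cultures of the same repair-deficient yeast strain.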
Experiment [2] can be described thus: NCI Yeast Anticancer Drug Screen. Data for the mec2-1 strain (AID 157). The note with it: S. cerevisiae mec2-1 strain, stronger effect = higher value. A digest of the protocol:
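Vehicle-treated cultures served as reference for growth inhibition of compound-exposed mec2-1 yeast.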

Experiment [3] in a line: NCI Yeast Anticancer Drug Screen. Data for the sgs1 mgt1 strain (AID 161).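 Note: 0% = growth of cultures given vehicle only.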 The note with it: S. cerevisiae sgs1 mgt1 strain, stronger effect = higher value. A digest of the protocol: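 Inhibition of yeast growth, normalised to vehicle-treated controls, is reported for a strain bearing genetic alterations in DNA damage repair.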
Experiment [4] is described as follows: NCI Yeast Anticancer Drug Screen. Data for the cln2 rad14 strain (AID 165).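 Note: 0% = growth equal to vehicle treated cultures.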 The following applies: S. cerevisiae cln2 rad14 strain, stronger effect = higher value. The essentials: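 Each compound was tested on cln2 rad14 yeast. Inhibition of growth was calculated against vehicle-exposed controls.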
Experiment [5] can be described thus: NCI Yeast Anticancer Drug Screen. Data for the bub3 strain (AID 167). The following applies: S. cerevisiae bub3 mutant strain, stronger effect = higher value. A digest of the protocol: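 Part of a panel of yeast mutants defective in DNA damage repair or cell cycle regulation. Each strain is grown with compound, and inhibition is calculated relative to solvent-treated cultures.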

Experiment [6] is described as follows: NCI Yeast Anticancer Drug Screen. Data for the mlh1 rad18 strain (AID 175). The note with it: S. cerevisiae mlh1 rad18 strain growth inhibition, stronger effect = higher value. The essentials: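 Vehicle-treated cultures served as the reference for growth inhibition in a yeast strain carrying DNA damage repair alterations exposed to each compound.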
Where [7] appears, read: at 5.0 µM (retest, dose inferred, filed as 0.5).
Setting [8] is: at 50.0 µM (retest, dose inferred, filed as 5.0).

The panel holds about 79,000 compounds, 15% with a hit somewhere; the sample as a whole holds those more often. Unmarked numbers belong to inactive results. Calls of active or inactive are those of the source. Cut-off read from the data, not from the text of the source: active = growth inhibition above about 70%; inactive = the rest.

As for `CC1=C(C)CC2C(=O)C(C(O)CC(C)C)=CC(=O)C2C1` (stereo not given), the growth inhibition in experiment [1] (setting [7]) is -4%; in experiment [1] (setting [8]), 91% (active); in experiment [1] (at 50.0 µM) it was 97.8% (active); in experiment [2] (setting [7]) it was -5%; in experiment [2] (setting [8]) it was 91% (active); in experiment [2] (at 50.0 µM), 98.5% (active). Moreover, the growth inhibition in experiment [3] (setting [7]) was -5%; in experiment [3] (setting [8]) it was 98% (active); in experiment [3] (at 50.0 µM), 98.8% (active); in experiment [4] (setting [7]) it was -13%; in experiment [4] (setting [8]) it was 86% (active); in experiment [4] (at 50.0 µM), 95.5% (active). Moreover, the growth inhibition in experiment [5] (setting [7]) was -10%; in experiment [5] (setting [8]), 97% (active); in experiment [5] (at 50.0 µM) it was 98.2% (active); in experiment [6] (setting [7]), -9%; in experiment [6] (setting [8]), 97% (active); in experiment [6] (at 50.0 µM), 98.9% (active).
Consider `CCCCCCCCCCCCNC(=O)C[n+]1cccc(C(N)=O)c1`, for which the growth inhibition in experiment [1] (setting [7]) is 3%; in experiment [1] (setting [8]), 88% (active); in experiment [1] (at 50.0 µM) it was 79% (active); in experiment [2] (setting [7]) it was -3%; in experiment [2] (setting [8]), 90% (active); in experiment [2] (at 50.0 µM) it was 19.8%. For the same compound, the growth inhibition was -2% in experiment [3] (setting [7]); 97% (active) in experiment [3] (setting [8]); -2.6% in experiment [3] (at 50.0 µM); -6% in experiment [4] (setting [7]); 67% in experiment [4] (setting [8]); 36.4% in experiment [4] (at 50.0 µM). The growth inhibition is -9% in experiment [5] (setting [7]); 76% (active) in experiment [5] (setting [8]); 50.8% in experiment [5] (at 50.0 µM); -1% in experiment [6] (setting [7]); 85% (active) in experiment [6] (setting [8]); 51.4% in experiment [6] (at 50.0 µM).
Regarding `O=NN(CCCl)C(=O)Nc1cc(Cl)ccc1O`, the growth inhibition is -8% in experiment [1] (setting [7]); 57% in experiment [1] (setting [8]); 86.2% (active) in experiment [1] (at 50.0 µM); -8% in experiment [2] (setting [7]); 30% in experiment [2] (setting [8]); 36.1% in experiment [2] (at 50.0 µM). The growth inhibition in experiment [3] (setting [7]) was -5%; in experiment [3] (setting [8]), 46%; in experiment [3] (at 50.0 µM), 72.5% (active); in experiment [4] (setting [7]) it was -3%; in experiment [4] (setting [8]), 13%; in experiment [4] (at 50.0 µM), 8.45%. Also, the growth inhibition in experiment [5] (setting [7]) is -21%; in experiment [5] (setting [8]) it was -16%; in experiment [5] (at 50.0 µM), 37.1%; in experiment [6] (setting [7]) it was 5%; in experiment [6] (setting [8]) it was 81% (active); in experiment [6] (at 50.0 µM), 90.1% (active).
Consider `CC(C)=CCC/C(C)=C/CC/C(C)=C/CC/C=C(\C)CC/C=C(\C)CCC[N+](C)(C)[O-]`, for which the growth inhibition in experiment [1] (setting [7]) is 14%; in experiment [1] (setting [8]), 90% (active); in experiment [1] (at 50.0 µM) it was 98.9% (active); in experiment [2] (setting [7]), 17%; in experiment [2] (setting [8]), 91% (active); in experiment [2] (at 50.0 µM), 99.4% (active). For the same compound, the growth inhibition in experiment [3] (setting [7]) is 46%; in experiment [3] (setting [8]) it was 94% (active); in experiment [3] (at 50.0 µM), 99.2% (active); in experiment [4] (setting [7]), 5%; in experiment [4] (setting [8]) it was 59%; in experiment [4] (at 50.0 µM), 98.4% (active). In addition, the growth inhibition in experiment [5] (setting [7]) is 16%; in experiment [5] (setting [8]), 95% (active); in experiment [5] (at 50.0 µM) it was 98.8% (active); in experiment [6] (setting [7]), 13%; in experiment [6] (setting [8]), 73% (active); in experiment [6] (at 50.0 µM) it was 99.1% (active).
In the case of `O=C(c1ccccc1)c1cn(/N=C\c2ccccc2)c(=O)nc1-c1ccccc1`, the growth inhibition in experiment [1] (setting [7]) was -3%; in experiment [1] (setting [8]), 61%; in experiment [1] (at 50.0 µM), 88.5% (active); in experiment [2] (setting [7]), -13%; in experiment [2] (setting [8]), 96% (active); in experiment [2] (at 50.0 µM) it was 80.2% (active). Further, the growth inhibition in experiment [3] (setting [7]) was 2%; in experiment [3] (setting [8]), 94% (active); in experiment [3] (at 50.0 µM), 90.9% (active); in experiment [4] (setting [7]), 11%; in experiment [4] (setting [8]), 95% (active); in experiment [4] (at 50.0 µM) it was 87.4% (active). In addition, the growth inhibition in experiment [5] (setting [7]) was 16%; in experiment [5] (setting [8]), 97% (active); in experiment [5] (at 50.0 µM), 89% (active); in experiment [6] (setting [7]) it was -1%; in experiment [6] (setting [8]) it was 95% (active); in experiment [6] (at 50.0 µM) it was 84.5% (active).
Consider `NC(=O)NC(=O)N/N=C/c1ccc([N+](=O)[O-])o1`, for which the growth inhibition is 2% in experiment [1] (setting [7]); 25% in experiment [1] (setting [8]); 74.8% (active) in experiment [1] (at 50.0 µM); 1% in experiment [2] (setting [7]); 20% in experiment [2] (setting [8]); 22.9% in experiment [2] (at 50.0 µM). The growth inhibition in experiment [3] (setting [7]) is 5%; in experiment [3] (setting [8]), 27%; in experiment [3] (at 50.0 µM), 68.2%; in experiment [4] (setting [7]), -1%; in experiment [4] (setting [8]), 12%; in experiment [4] (at 50.0 µM) it was 38%. Also, the growth inhibition in experiment [5] (setting [7]) is -5%; in experiment [5] (setting [8]), 17%; in experiment [5] (at 50.0 µM) it was 27.2%; in experiment [6] (setting [7]), 4%; in experiment [6] (setting [8]) it was 40%; in experiment [6] (at 50.0 µM) it was 61.5%.
For the compound `CC(C)C(=O)[O][Bi]([c]1ccccc1)[c]1ccccc1`, the growth inhibition in experiment [1] (setting [7]) is 13%; in experiment [1] (setting [8]), 92% (active); in experiment [1] (at 50.0 µM), 82% (active); in experiment [2] (setting [7]) it was 7%; in experiment [2] (setting [8]), 78% (active); in experiment [2] (at 50.0 µM), 87.2% (active). Besides, the growth inhibition in experiment [3] (setting [7]) was -32%; in experiment [3] (setting [8]) it was 93% (active); in experiment [3] (at 50.0 µM), 87.5% (active); in experiment [4] (setting [7]), 9%; in experiment [4] (setting [8]), 90% (active); in experiment [4] (at 50.0 µM), 85.6% (active). In addition, the growth inhibition in experiment [5] (setting [7]) is 11%; in experiment [5] (setting [8]) it was 93% (active); in experiment [5] (at 50.0 µM), 84.5% (active); in experiment [6] (setting [7]), 15%; in experiment [6] (setting [8]), 88% (active); in experiment [6] (at 50.0 µM), 91% (active).
On to `CC(O)C(O)C(O)C(O)C(O)C(=O)O` (stereo not given), for which the growth inhibition in experiment [1] (setting [7]) was -2%; in experiment [1] (setting [8]) it was -6%; in experiment [1] (at 50.0 µM), 18.4%; in experiment [2] (setting [7]), -2%; in experiment [2] (setting [8]), -1%; in experiment [2] (at 50.0 µM) it was 10.9%. The growth inhibition in experiment [3] (setting [7]) is -1%; in experiment [3] (setting [8]), -2%; in experiment [3] (at 50.0 µM), -9.1%; in experiment [4] (setting [7]), 4%; in experiment [4] (setting [8]), -3%; in experiment [4] (at 50.0 µM), 1.95%. The growth inhibition in experiment [5] (setting [7]) was 0%; in experiment [5] (setting [8]) it was 4%; in experiment [5] (at 50.0 µM) it was 45.7%; in experiment [6] (setting [7]), -1%; in experiment [6] (setting [8]), -7%; in experiment [6] (at 50.0 µM), -10.9%.
Regarding `Nc1ccc2nc(Nc3ccc(F)cc3)cnc2c1`, the growth inhibition in experiment [1] (setting [7]) was -11%; in experiment [1] (setting [8]), 63%; in experiment [1] (at 50.0 µM), 63.5%; in experiment [2] (setting [7]), -9%; in experiment [2] (setting [8]) it was 27%; in experiment [2] (at 50.0 µM), 15.4%. Besides, the growth inhibition in experiment [3] (setting [7]) is -18%; in experiment [3] (setting [8]), 36%; in experiment [3] (at 50.0 µM), 56%; in experiment [4] (setting [7]), 17%; in experiment [4] (setting [8]), 49%; in experiment [4] (at 50.0 µM) it was 28.9%. Moreover, the growth inhibition is 7% in experiment [5] (setting [7]); 73% (active) in experiment [5] (setting [8]); 60% in experiment [5] (at 50.0 µM); 7% in experiment [6] (setting [7]); 77% (active) in experiment [6] (setting [8]); 65.2% in experiment [6] (at 50.0 µM).
For the compound `CNC(=O)OCCC(OC(=O)NC)C1CCC2C3CC=C4CC(OC(=O)NC)CCC4(C)C3CCC12C` (stereo not given), the growth inhibition in experiment [1] (setting [7]) was 85% (active); in experiment [1] (setting [8]), 94% (active); in experiment [1] (at 50.0 µM) it was 6.5%; in experiment [2] (setting [7]), 52%; in experiment [2] (setting [8]) it was 94% (active); in experiment [2] (at 50.0 µM) it was -1.8%. Further, the growth inhibition in experiment [3] (setting [7]) was 77% (active); in experiment [3] (setting [8]), 96% (active); in experiment [3] (at 50.0 µM), 2.6%; in experiment [4] (setting [7]), 72% (active); in experiment [4] (setting [8]), 89% (active); in experiment [4] (at 50.0 µM), -6.45%. The growth inhibition was 73% (active) in experiment [5] (setting [7]); 94% (active) in experiment [5] (setting [8]); -1.8% in experiment [5] (at 50.0 µM); 88% (active) in experiment [6] (setting [7]); 91% (active) in experiment [6] (setting [8]); 34.5% in experiment [6] (at 50.0 µM).
